# Compound activity as filed in PubChem.
# HT1080 IDH1KD tx = qHTS for induction of synthetic lethality in tumor cells producing 2HG: qHTS for the HT-1080-IDH1KD cell line. HT-1080 IDH1 knockdown viability, ATP luminescence, 48 h. Potency, µM (top dose mostly 46.1 µM), for inactives: at the highest dose activity, negative = toxicity, actives largely listed as cytotoxic. 2% of 360,000 active. AID 686971, 2013;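 note: 0% = DMSO wells and -100% = cell-free medium wells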
#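 Luminescent ATP read-out (CellTiter-Glo, 10 min at room temperature) after 48 h compound exposure at 37 °C gave viability of IDH1-knockdown HT-1080 cells. Activity was normalised to DMSO and cell-free wells, then fitted as concentration-response curves.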
# S2 tox = Viability Counterscreen for Primary qHTS for Inhibitors of ATXN expression. S2 cells (HEK-293 line with an ATXN2-luciferase reporter) viability, CellTiter-Fluor protease fluorescence, 24 h. Potency, µM (highest dose often 56.7 µM), actives largely listed as cytotoxic. 0.49% of 400,000 active. AID 651635, 2014; note: nearly all actives have a fitted effect of over 40% in size
# HT1080NT lethal = qHTS for induction of synthetic lethality in tumor cells producing 2HG: qHTS for the HT-1080-NT fibrosarcoma cell line | HT-1080-NT fibrosarcoma viability, CellTiter-Glo ATP luminescence, 48 h | 1.6% of 360,000 active | AID 686970, 2013 | Potency, µM (titrated, usually from 46.1 µM), inactives show at the top dose activity, negative = less viability, most hits filed as cytotoxic;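 note: NT is the 2HG producing partner of a matched IDH1 knockdown line; 0% = DMSO-treated cells and -100% = media-only wells without cells; nearly all actives have a fitted effect of over 55% in size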
#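 A 48-hour cytotoxicity screen used HT-1080-NT cells plated 2 hours before compound delivery. ATP-based CellTiter-Glo luminescence measured viability, normalized to DMSO and no-cell controls.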
# TGFb SMAD3 inh = qHTS for Inhibitors of TGF-b. HepG2 CAGA-GFP TGF-b/SMAD3 reporter, GFP fluorescence, 18 h; TGF-beta stimulated, 500 pg/mL final. Potency, µM (highest dose often 46.1 µM), inactives show top-dose activity, negative = inhibition, hits mostly inhibitors. 1.2% of 410,000 active. AID 588855, 2011; note: % is set by controls: 0 for no effect and ±100 for the full control effect; nearly all actives have a fitted effect of over 65% in size
#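 First, reporter cells (HEPG2 CAGA-GFP) rested 2 h at 37 degrees C. Next, compounds were pinned in and TGF-beta added to 500 pg/mL final. After 18 h, GFP was imaged per cell and summed per well.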
# ATXN2 expr inh = Primary qHTS for Inhibitors of ATXN expression. Potency, µM (series often up to 57 µM), without a hit: at the highest dose activity change, negative = inhibition, usual class: inhibitors. 0.72% of 360,000 active. AID 1745845, 2022. HEK-293 ATXN2-luciferase reporter, luminescence, 24 h; note: % is set by controls: 0 for no effect and ±100 for the full control effect; nearly all actives have a fitted effect of over 55% in size
#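 qHTS (up to 57 uM final) was run with 24 h compound exposure of reporter cells at 37 °C. Each well was multiplexed: SteadyGlo luminescence measured ATXN2-luciferase expression after a fluorogenic Gly-Phe-AFC viability readout (25 uM final).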
# HepG2 viability = qHTS for Inhibitors of TGF-b: Cytotox Counterscreen | HepG2 CAGA-GFP viability, ATP luminescence, 18 h | Potency, µM (series often up to 46.1 µM), inactives show top-dose activity change, negative = cytotoxicity, actives largely listed as cytotoxic | 0.76% of 410,000 active | AID 588856, 2011
#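 HepG2 CAGA-GFP cells (1000/well, DMEM with 1% FBS) received compound, then TGF-beta at 500 pg/mL final, and were incubated 18 hours at 37 degrees C. Viability was read by CellTiter-Glo luminescence. Media-only wells were set as complete cell-killing and DMSO as no toxicity.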
# * marks the source's active call; other numbers are inactive results; i = inactive; ? = inconclusive; . = not tested or not shown. A selection: hits, their analogues and other compounds. The true share with any hit is near 3.9%. Calls come from the whole dose curve; as a rule, active = well fitted curve in the direction sought with a large enough effect; inconclusive = small, poorly fitted or top-dose-only effect, or another doubt; inactive = no such curve, though single readings can be large; an effect the other way counts as inactive or inconclusive. Potency is the fitted concentration of half-maximal effect.
SMILES,HT1080 IDH1KD tx,S2 tox,HT1080NT lethal,TGFb SMAD3 inh,ATXN2 expr inh,HepG2 viability
COc1ccc(N2CCN(C(=O)c3sc4nc5n(c(=O)c4c3C)CCC5)CC2)cc1,.,.,.,-10%,.,-40%
C/C(=N\NC(=O)C(C)Oc1ccc([N+](=O)[O-])cc1)c1ccccn1 (stereo not given),2.2µM*,7.1µM*,2.2µM*,?,?,-26%
O=C1OC(c2cccc([N+](=O)[O-])c2)C2(CCCC2)C(=O)C12CCCCC2 (stereo not given),16µM*,i,?,?,-1%,-20%
COc1ccccc1OCC(=O)NC1CCCc2ccccc21 (stereo not given),-1%,i,-11%,-10%,-18%,-15%
COc1cc(CNC(=O)Nc2nc(C(N)c3ccccc3)cs2)cc(OC)c1OC (stereo not given),-16%,i,-20%,-19%,-3%,-19%
COCCNC(=O)c1sc2ncccc2c1-n1c(C)ccc1C,.,i,.,14%,-2%,5%
CCN(CC)C(=O)C1=C(C)Nc2nc3ccccc3n2C1c1ccc(Br)cc1 (stereo not given),.,i,.,0%,10%,-2%
COc1ccc(CCNC(=O)C(CC(C)C)N2Cc3ccccc3C2=O)c(OC)c1OC (stereo not given),.,.,.,4%,.,-18%
Cc1ccc(-c2nc3n(n2)C(c2ccccc2Cl)C=C(c2ccc(Cl)cc2)N3)cc1 (stereo not given),.,?,.,0%,5%,-2%
CC(C)C[C@H](NC(=O)c1nc[nH]c1C(=O)NC1CCN(C(=O)OC(C)(C)C)CC1)C(=O)OC(C)(C)C,?,?,?,?,?,-77%
C[N+](C)(C)CC/C=C1/c2ccccc2CSc2ccccc21,-6%,i,-6%,-22%,-6%,-16%
CC12CCC=CC1C(c1cccc(Br)c1)N(Cc1ccccc1)C2=O (stereo not given),.,.,.,13µM*,.,-91%
COc1ccc(C(=O)NCC(=O)OCC(=O)c2cccc3ccccc23)cc1,.,.,.,3%,.,-5%
CCCOc1ccc(CN2C(=O)C(=O)c3cccc(C)c32)cc1,.,.,.,16µM*,.,-74%
Cc1ccc(Nc2cc(-c3cccc(N4C(=O)c5ccccc5C4=O)c3)ncn2)cc1NS(C)(=O)=O,.,.,.,.,17%,.
CSCCC(c1nc2ccccc2[nH]1)n1c(-c2cc(C(F)(F)F)cc(C(F)(F)F)c2)nc2ccccc21 (stereo not given),21µM*,.,33µM*,.,.,.
C=C1C(=C/C=C2\CCC[C@]3(C)[C@@H]([C@H](C)/C=C/[C@@H](O)C4CC4)CC[C@@H]23)C[C@@H](O)C[C@@H]1O,.,i,.,.,?,.
Nc1ncnc2ccccc12,.,.,.,.,-9%,.
CCOC(=O)c1c(C)n(C)c2ccc(OCC(O)CN3CCCCCC3)cc12 (stereo not given),-9%,18µM*,-23%,-16%,-30%,-36%
Cc1c(-c2ccccc2)n(-c2ccccc2O)c2nc3c(c(=O)n(C)c(=O)n3C)n12,.,i,.,4%,-4%,-14%
CC1=CC(C)(C)NC(=S)N1c1ccc(C)cc1,11µM*,i,?,-25%,0%,0%
COCCCNC(=O)c1c[nH]c2ccc(S(=O)(=O)N3CCc4ccccc43)cc2c1=O,?,i,?,?,-36%,-29%
CCOC(=O)C(C)Sc1ccc2nnc(-c3ccc(OCC)cc3)n2n1 (stereo not given),.,.,.,6%,.,0%
Cc1cn([C@H]2C[C@H](F)[C@@H](CO)O2)c(=O)[nH]c1=O,.,i,.,.,-3%,.
CCOC(=O)C(C(C)=O)c1c(Br)c(O)c(O)c2c(C(=O)c3ccc(C)cc3)coc12 (stereo not given),8.9µM*,?,8.9µM*,10µM*,14µM*,-41%
